High-throughput results as filed in PubChem BioAssay.
Methyltransferases: Primary Screen for Target Class Profiling of Small Molecule Inhibitors of Methyltransferases; purified enzyme, MTase-Glo SAH luminescence; stronger effect = lower value; calls only at 40 µM; 25,000 compounds, 3.9% hits; call rule not given here
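Each enzyme was assayed with SAM and its substrate. SAH formation detected by MTase-Glo luminescence; single-point 40 uM screen[…].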
MTase-Glo ctr: inhibits MTase-Glo coupling enzymes without methyltransferase; shares compounds with Methyltransferases; MTase-Glo coupled enzymes, SAH conversion luminescence, no MTase; 180 compounds, 6% hits; Potency, µM (series often up to 57.3 µM), for the others: at the highest dose activity change, negative = inhibition, most hits filed as inhibitors; AID 1745851; active means well fitted inhibition curve with a large enough effect; inconclusive means small, poorly fitted or top-dose-only effect; further: potency means the concentration at half of the fitted maximal effect
Active calls of the source: *; i = inactive; u = inconclusive; + = active, no number; [ ] = dose if it differs, or a comment. This excerpt belongs to a sample that is enriched for hits. On the % scale 0 is the no-effect control and ±100 the full control effect.

SMILES | Methyltransferases | others
O=C(O)c1ccc(C2Nc3c(F)cc(F)cc3C3C=CCC32)cc1 (stereo unspecified) | i
CCC(C)NC(=O)c1ccc2c(=O)n(CCC(C)C)c3nn(CC(=O)Nc4cccc(C)c4)c(=O)n3c2c1 (stereo unspecified) | i
CCN1CCC(N2CCC3(CC2)CC2C(=O)N(CC)C(=O)N2C3)CC1 (stereo unspecified) | i
Oc1ccc(/C=C/c2ccc(/C=C/c3ccc(O)cc3)c(Br)c2)cc1 | i
CCC(C)/C=C(C)/C=C/C1=CC2=C(Cl)C(=O)C(C)(OC(C)=O)C(=O)C2=CN1CCCCC(N)C(=O)O (stereo unspecified) | i
COc1cccc(-c2ccccc2NC(=O)C2CCN(CC=C(C)C)CC2)c1 | + | MTase-Glo ctr=-4%
Cc1cc(-c2cc3c(cn2)N(C)CCN(C)C3)ccn1 | + | MTase-Glo ctr=-4%[114 µM]
COC[C@@H]1CN(C(=O)c2ncccc2C)C[C@H]1C(N)=O | i
Cc1cc(C)n(CC(=O)N2CCCC2c2nc(CCOCC3CCOCC3)no2)n1 (stereo unspecified) | i
O=C(O)Cc1c(-c2ccccc2)c2cc(Br)ccc2[nH]c1=O | i
OC1CCOC2(CCN(Cc3ccc4cc[nH]c4c3)CC2)C1 (stereo unspecified) | i
CCN1C(=O)c2c(C(=O)NCc3cccc(Br)c3)ncn2CC1(C)C(=O)NC1CCCC1 (stereo unspecified) | i
CCOC(=O)c1cc2n(n1)CC(C)(C(=O)NC1CCC(C)CC1)N(c1ccc(F)cc1C)C2=O (stereo unspecified) | i
N[C@H]1CCCN(C(=O)c2cnc(C34CC5CC(CC(C5)C3)C4)[nH]c2=O)C1 | i
CCN1c2cc(C(=O)Nc3cccc(F)c3)ccc2C(=O)N2CCCC21 (stereo unspecified) | i
CCN1C(=O)C2CC3(CCN(S(C)(=O)=O)CC3)CN2C1=O (stereo unspecified) | i
COCc1cc(NCCCNc2cccnc2)ncn1 | + | MTase-Glo ctr=-7%
O=C(Cn1cncn1)N1CCc2onc(C(c3ccccc3)c3ccccc3)c2C1 | i
Cc1ccc(CNC(=O)Cn2c(N3CCCCC3)nc(C)c(C)c2=O)cc1 | i
CN(C)S(=O)(=O)c1ccc2c(c1)/C(=C/c1cc3c([nH]1)CCCC3)C(=O)N2 | i
COc1ccc(OC)c(CN2CCNc3cc(-c4ccnc(C)c4)ncc3C2)c1 | + | MTase-Glo ctr=4%[85.7 µM]
Cc1[nH]c(=O)c(C#N)cc1-c1ccncc1 | i
O=S(=O)(c1cc(F)ccc1F)N1CCC(n2cc(CCCO)nn2)CC1 | i
O=c1cc(N2CCOCC2)oc2c(N3CCN(c4ccccn4)CC3)nccc12 | i
COc1ncccc1-c1cc2c(ccn2CC2CCN([S+](C)(=O)[O-])CC2)c(N2CCOCC2)n1 | + | MTase-Glo ctr=-1%
SMILES | Methyltransferases | others
Cc1ccc(-c2nnn3c2nc(NCCc2c[nH]c4ccccc24)c2ccccc23)cc1 | i
CN1C(=O)c2cc3ccccc3n2CC1(C)C(=O)NCC(=O)NCc1cccc(F)c1 (stereo unspecified) | i
CNC(=O)NCCc1ncc(C)n1C1CCCCCCC1 | + | MTase-Glo ctr=0%
Cc1ccc2c(C(=O)NCc3ccc(Cl)cc3)cnn2c1 | i
Oc1ccc(/C=C/c2cc(O)cc(O)c2)cc1 | i
Cc1ccccc1NC(=O)Cn1nc2n(C(C)C)c(=O)c3ccc(C(=O)NCC(C)C)cc3n2c1=O | i
O=c1c2ccccc2n2c(SCc3ccccc3)nnc2n1CCc1ccccc1 | i
COc1ccc(CNC(=O)Cn2ccc3cc(S(=O)(=O)N4CCCC4)ccc32)cc1OC | i
Cc1ccc(NC(=O)Cn2nc3n(C)c(=O)c4ccc(C(=O)NC5CCCCC5)cc4n3c2=O)c(C)c1 | i
Fc1ccc2nc(CCC#Cc3ccccn3)cn2c1 | i
CCNc1nc2c(s1)C(c1cccc(F)c1)CC(=O)N2 (stereo unspecified) | + | MTase-Glo ctr=u
CCOC(=O)C1CCN(C(=O)CN(C)S(=O)(=O)c2ccc3c(c2)CCCC(=O)N3)CC1 | i
CC1=C[C@@H](CC#N)[C@H](C(C)C)C[C@H]1CC(=O)N(C)Cc1cccnc1 | i
C=C1C(=O)OC2CC(C)=C(C(C)CCCOC(C)=O)C(OC(=O)CC(C)CC)C12 (stereo unspecified) | i
O=C(Cn1nc2n(Cc3ccccc3)c(=O)c3ccccc3n2c1=O)Nc1ccc2c(c1)OCCO2 | i
CC1CC(=O)C2=C(CCC3(O)C(O)c4c(O)cccc4C(=O)C23O)C1 (stereo unspecified) | i
CC1CCCC(O)CC(=O)c2c(O)cc(O)cc2CC(=O)O1 (stereo unspecified) | i
COc1ccc(OC)c(CNC(=O)c2ncn3c2C(=O)N(C2CC2)C(C)(C(=O)NC2CCCC2)C3)c1 (stereo unspecified) | i
COc1ccc(-c2nnn3c2nc(N2CCOCC2)c2ccccc23)cc1 | i
CC(C)Cn1c(=O)c2ccc(C(=O)NC(C)C)cc2n2c(SCC(=O)c3ccccc3)nnc12 | i
COc1cccc2c1NC(c1ccc(Br)cc1)C1CC=CC21 (stereo unspecified) | i
C[C@H]1CC[C@H]2[C@@H](C=C[C@@](C)(O)[C@]2(C)C(=O)CCO)C1 | i
Cc1noc(C)c1[S+](=O)([O-])N1CCn2c(nn(-c3ccc(C(F)(F)F)cc3)c2=O)C1 | + | MTase-Glo ctr=-3%
O=c1c2ccccc2n2c(=O)n(Cc3ccccc3)nc2n1Cc1ccccc1 | i
CCN(CC)Cc1cnc2c(C(=O)N3CCCN4CCC[C@H]4C3)cnn2c1 | + | MTase-Glo ctr=2%
SMILES | Methyltransferases | others
CC(C)CCn1c(=O)c2ccccc2n2c(CCC(=O)NCCCN3CCOCC3)nnc12 | i
CCCN1C(=O)c2c(C(=O)NCc3cccc(F)c3)ncn2CC1(C)C(=O)NCc1ccc(F)cc1 (stereo unspecified) | i
Cc1noc(C)c1-c1cc(-c2ccc(CN(C)C)cc2)cn2cncc12 | + | MTase-Glo ctr=-17%[85.7 µM]
CN(Cc1cccn1C)C(=O)c1ccccc1 | i
Cc1nc2cccnc2n1CC1CCCN(S(=O)(=O)c2ccc3c(c2)OCCO3)C1 (stereo unspecified) | + | MTase-Glo ctr=-3%
CCOc1ccccc1CNC(=O)Cn1ccc2cc(S(=O)(=O)N3CCCC3)ccc21 | i
COc1ccccc1C(=O)N(Cc1ccco1)S(=O)(=O)c1ccc2c(c1)n(C)c(=O)n2C | i
CC(CN1C(=O)c2nc3ccccc3n2CC1(C)C(=O)NC1CCCCC1)c1ccccc1 (stereo unspecified) | i
Cn1c(C(=O)NCCN2CCCCC2)cc2c1CCN(Cc1cccc(F)c1)C2 | + | MTase-Glo ctr=4%
CCOC(=O)c1cccc(NS(=O)(=O)c2ccc3[nH]c(=O)[nH]c3c2)c1 | i
Cc1ccc(CN2C(=O)c3ccccc3CC2(C)C(=O)NCc2ccccc2C)cc1 (stereo unspecified) | i
COC(=O)c1ccc([C@@H]2Nc3c(OC)cc(OC)cc3[C@@H]3C=CC[C@@H]32)cc1 | i
Cc1cnccc1NCCn1ccnc1-c1cc2n(n1)CCCNC2 | + | MTase-Glo ctr=-2%
N#Cc1ccccc1-c1cc2c(ccn2Cc2ccncc2)c(N2CCOCC2)n1 | + | MTase-Glo ctr=4%[85.7 µM]
Cc1ccc(CN2CCC(C(=O)N3CCCCCCNC(=O)CC3)CC2)s1 | i
